The supplement of paper PMC11417369
± gives the standard deviation of the averaged measurements. The full ranking holds about 25,000 sequences; the median of “ln(normalized median fluorescence intensity)” is about 8.9, and the highest 2% start at about 10. Shown is part of a subset that was picked to be rich in the highest values.

test system: PfAP2-LT AP2 domain (GST-tagged); assay: gcPBM binding intensity (ln(normalized median fluorescence intensity)); higher = stronger DNA binding
Method in brief: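 An Agilent 4 × 180k array carrying primer-extended double-stranded 36-bp intergenic genomic probes and negative controls received GST-tagged P. falciparum DNA-binding domains expressed in E. coli, about 25 μg on average, for 1 h. The binding buffer contained 1× PBS, 1% milk, 0.2 mg/ml BSA, 0.5% salmon testes DNA and 0.03% Triton X-100. Binding intensity is the top Masliner-normalised natural-log median intensity across replicate spots of either probe orientation, read after Alexa488 anti-GST antibody staining and a 488 nm scan.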

Sequence	gcPBM binding intensity (ln)
TGCACGCACAGACACACACACAACTAAAAAATAATG [CACACA_site7250]	9.54 ± 0.49
ACTATTAAAATGAATACACACAAATATAAAAATATA [CACACA_site4145]	8.96 ± 0.5
TAAATAAAAAAACACACACACATATATATATATATA [CACACA_site2269]	10.2 ± 0.36
AAAAAAAACGGACACACACACATACAAAATATATAT [CACACA_site4910]	9.99 ± 0.28
AATAATATATATTGTACACACAAAATGGGAAAAAAA [CACACA_site5100]	9.1 ± 0.33
AAAAAAAAAAAAAACACACACACACGCATACACATA [CACACA_site7364]	10.2
CAAAAAAACAAACACACACACACACCGATATATATA [CACACA_site9218]	10.1 ± 0.23
CAAAAGGATAGGCACACACACACACCGATATATATA [CACACA_site8685]	10.1 ± 0.21
AAAAGTATATATTCAGTGCATAGTCTTTAAATATAA [GTGCAC_site9522]	8.7 ± 0.38
AAGAAAATAAAAAGGTAAATATGTATAAATAAATAA [TGCATGCA_negctrl_site88]	8.71 ± 0.47
AATTAACAAAGACACACACACACACGCACAAAAAAA [CACACA_site6388]	10.2
ATACACACATATATGTGTACATATACATATATATAT [XGTACX_site6744]	9.88 ± 0.32
TGGTTACTGTCATTAGTTATTTCTTGTTGACAATTA [CACACA_negctrl_site416]	8.79 ± 0.41
TCAAATATATAGAATACACACATGGATATAAGAAAT [CACACA_site4065]	9.2 ± 0.4
TTACAAAAAAAAAGGCGCGGATGGGGGCAATAGCAA [CACACA_negctrl_site238]	9.39 ± 0.45
ATAAATATTGGGTGCACACACATAATATATATATAT [CACACA_site2272]	9.59 ± 0.35
ATATAAGTATAATTATGTACTTATACTTATATAAAT [XGTACX_site5585]	8.62 ± 0.41
TATAAATACAGATACACACACACACCGATATATATA [CACACA_site5271]	9.94 ± 0.18
ATTATTTTTTTTGAAGTGCAATATTATTTTTAATCA	8.46 ± 0.45
CGCATACACCAACACACACACACATATATATATATA [CACACA_site635]	9.96 ± 0.48
TCATATGTGAAACACACACACACACCCAAAAAAACA [CACACA_site3247]	10.06 ± 0.028
TCTTTTTAACAAAAAAAAAAAAAAAAAAAAAAATTA [CACACA_negctrl_site1637]	7.96 ± 0.43
AGGCACGTGTTATATACACACATAATCAAATAAACT [CACACA_site7852]	9.36 ± 0.38

Sequence	gcPBM binding intensity (ln)
GGAATATTAATAAGAGTGCATTTTGTATTCAATATG	8.66 ± 0.41
ATAATTAGGGTGTATTTCATTTCATTTCATTTTATT [CACACA_negctrl_site1418]	9.04 ± 0.4
CAAACATTTTAATGTACACACACCCACAGACAAACA [CACACA_site5522]	9.57 ± 0.13
TTATCATTATATAGTTGTACATATTTATTTATAAAA [XGTACX_site2310]	8.45 ± 0.44
AGCAGACACCAACACACACACATATATATATATATA [CACACA_site337]	10.4 ± 0.13
TAAAATTATTAATGAGTGCATTATAAAATCTATATA [GTGCAC_site9493]	8.38 ± 0.46
TATTTTTTTTTTTTTTTTTTTTTTATATATACATAT [CACACA_negctrl_site23]	8.61 ± 0.52
ATTATGCACGGACACACACACACACCCCTAAAAAAT [CACACA_site5426]	10.1 ± 0.32
TACAAATATATATGCACACACATATCTGTATATGTG [CACACA_site5663]	9.58 ± 0.26
ATAATATATTTATGTTGTACAAGGAAAATTTTGAAA [XGTACX_site3472]	8.76 ± 0.42
TATATGTTATATTGGACACACACAATAAACATTATG [CACACA_site8480]	9.21 ± 0.38
TAAACAGACATACATACACACATACATACAGACATA [CACACA_site6997]	9.61 ± 0.37
AAAAGATAATTATGCACACACACACCCCCACCCAAC [CACACA_site2570]	10.38 ± 0.064
TACAGATACGGACACACACACACACCCAGACAAAAA [CACACA_site4432]	10.2 ± 0.46
ATACACTTTTATATATCAATACATTATGTATTAAGT [CACACA_negctrl_site421]	8.86 ± 0.35
AACCATTGGGAAAGGGTGCACATATATATATATATA	10.09 ± 0.099
TTAACAAAGAAACACACACACACACCCAAAAAAAAA [CACACA_site516]	10.2 ± 0.11
ATAAAATACATATAAACACACATATAAACCGACATA [CACACA_site2477]	9.28 ± 0.38
ATATAACATAGACACACACACATATAAATATATTAT [CACACA_site7865]	9.67 ± 0.14
TATTTTATCATTTGCACACGCACACCGACATAAAAA [CACACA_site4348]	9.26 ± 0.28
AATACAGACAGACACACACACAAAATAAAATACAAA [CACACA_site245]	9.95 ± 0.38
AAAAAAAAAAAAAAAACACACACAACACCCATACCT [CACACA_site9208]	9.92 ± 0.14
AAAACAAACAGACACACACACATATTTATATTTATA [CACACA_site7681]	9.79 ± 0.4

Sequence	gcPBM binding intensity (ln)
TCATAGTCTTAATGACTACACACCTAACTATGCATG [CACACA_site1839]	9 ± 0.47
ATAATTAAAATGCTCACACACATAAAAAAAAATTAA [CACACA_site2149]	8.94 ± 0.46
ATATATATTTAAAGATGTACATAATGAAATGGTTAT [XGTACX_site4706]	9.01 ± 0.47
CACAGACACGGACACACACACACACCCAGACACATA [CACACA_site4357]	10.1 ± 0.43
AAATTATAATTAGGAACACACATATATATATATATA [CACACA_site3098]	9.78 ± 0.29
AAGCATACATCAAGCACACACACACCCACACCCACA [CACACA_site372]	10.3 ± 0.42
TTTAAATATTTTATAGCATGCTACCAATATGTATAT [TGCATGCA_site291]	8.83 ± 0.52
ATTTTTATTTTATATACACACAATAATAATATAATA [CACACA_site4015]	8.62 ± 0.36
TACCATATTTCTTCAAGTACGCATTATGTTAAAAAG [XGTACX_site345]	8.51 ± 0.38
TATATTTATAAGTGTACACATTATATAAATCCCTAT [CACACA_site6122]	8.65 ± 0.42
AAAAAAAAAAGACACACACACACATAAATATAAATA [CACACA_site6215]	10.2 ± 0.42
CGGACATACTAACGGACACACGTAAGAAAAAAAAAG [CACACA_site4504]	9.05 ± 0.64
AATACATACAGACACACACACACATATATATATATA [CACACA_site3558]	10.36 ± 0.014
AAAAGATAATTATGCACACACACACCCAGACACAAC [CACACA_site5428]	10.34 ± 0.021
CAAACATATTAATGTACACACACCCACCCACAAACA [CACACA_site2752]	10.2 ± 0.29
CAAACAAATTGTGAAACACACATATATATATATATA [CACACA_site2001]	9.81 ± 0.057
AATATAAATAAAAACACACACACACGGATATTTATA [CACACA_site7134]	10 ± 0.25
AATATATCAAAAATTGGATAGTTTCTTATAAAAAAT [CACACA_negctrl_site39]	8.43 ± 0.46
GTTATATGTTATATATATATATATATATATATATAT [TGCATGCA_negctrl_site428]	9.51 ± 0.27
TAGAAACCATAAAAATGTACTTAAAAATAGACAATT [XGTACX_site5007]	8.78 ± 0.5
AACACACACATATATATATATATATATATATATATA [GTGCAC_negctrl_site573]	10.5 ± 0.13
AAATAAATAAATAAATAAACAAATATGTATAAATGG [XGTACX_negctrl_site153]	8.85 ± 0.51
AAAAAAAGTAAATGTTGTACTATAATATGTAATATA [XGTACX_site7966]	8.63 ± 0.55

Sequence	gcPBM binding intensity (ln)
TATGAAATGCTCCAATCACACATGAATGTAATATAT [CACACA_site5458]	8.73 ± 0.35
TGCATATACGCAAGCACACATATATATATATATATA [CACACA_site1069]	10.1 ± 0.4
AACATATAAAAATGTGCACACACACCCATATATATA [CACACA_site1525]	9.79 ± 0.3
CAACATATGCATATGTGTACATATTTTATTTTCAAC [XGTACX_site2237]	8.82 ± 0.42
CAAATACAGAAACACACACACATATACATATATATA [CACACA_site3498]	9.77 ± 0.19
AATAACCACCAACACACACACATATATATATATATA [CACACA_site3540]	10.2 ± 0.24
TAATATAAAGAAAAGGAACACACAAATATATATATA [CACACA_site8049]	9.04 ± 0.38
GCATAAATCAAACACACACACATATATATATATATA [CACACA_site2422]	10.3 ± 0.15
TACGGACATACTAACGGACACACGTAAGAAAAAAAA [CACACA_site602]	9.03 ± 0.56
ATATATCAAAATAATTGTACAAATTTTATATAATTT [XGTACX_site7249]	8.53 ± 0.47
TATAAAAAGCATAACACACACATGTCAATATATATA [CACACA_site1111]	9.31 ± 0.35
AGTACAGACATAGACACACACACACCCATAAAAAAA [CACACA_site1515]	9.99 ± 0.45
ATAGACAGCGCACAAACACACAAACACCCACCCACA [CACACA_site8043]	9.99 ± 0.31
AATTTATAAAAGAAGAGGACACATATAAATATAAAT [XGTACX_site59]	8.78 ± 0.52
AAAAAGAAAAAACGAAGTACAATTATAAGATTATAT [XGTACX_site410]	8.86 ± 0.47
AGGAAAAAAGAAAAAACACACATAAATATATATATA [CACACA_site3085]	9.11 ± 0.38
ATTCATACATGCACACGTACATATTTAAATATAAAA [XGTACX_site8388]	9.04 ± 0.36
TATATACACCCACATACACACAAATAAAAAAACACC [CACACA_site3414]	9.64 ± 0.31
CAGATAAATAAACACACACACACATATATATATATA [CACACA_site9311]	10.16 ± 0.078
AACATACACATATACACACACACATATATACATATA [CACACA_site1093]	9.89 ± 0.23
